The values below come from PubChem BioAssay (EPA / NIEHS).

Inconclusive results are not listed. Calls of active or inactive are those of the source. How the source made its calls, unless noted: active means hit-call score of the fitted dose curve at least 0.9, where 1 is the maximum; inconclusive means response in the unintended direction; inactive means score below 0.9.

The target of assay [1] is human Peroxisome Proliferator-activated Receptor delta (PPARd), PPARD (gene 5467) (UniProt Q03181). Kind of assay: ATG_PPARd_TRANS: Attagene TRANS-FACTORIAL HepG2 Assay for human Peroxisome Proliferator-activated Receptor delta (PPARd) (AID 2283002). An outline of the steps:
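Transient HepG2 transfection (multiple GAL4-UAS RTUs, chimeric receptor-Gal4); 24 h dosing; total RNA → oligo(dT) RT → PCR → 6-FAM primer extension → HpaI cut → CE. Positive direction vs DMSO.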

In assay [2] the target is human Retinoic Acid Receptor beta (RARb), RARB (gene 5915) (UniProt P10826). In words: ATG_RARb_TRANS: Attagene TRANS-FACTORIAL HepG2 Assay for human Retinoic Acid Receptor beta (AID 2283004). The essentials:
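Fluorescent capillary-electrophoresis detection of GAL4-UAS reporter mRNA defines the endpoint, with induction over DMSO-treated wells scored as activity. Transiently transfected human hepatoma HepG2 cells expressing exogenous NR–Gal4 proteins are exposed to test chemicals for 24 h.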

The target in assay [3] is Peroxisome proliferator-activated receptor gamma (Homo sapiens) (UniProt P37231). In words: ATG_PPARg_TRANS: Attagene TRANS-FACTORIAL HepG2 Assay for human Peroxisome Proliferator-activated Receptor-gamma (PPARg) (AID 2283007). The essentials: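 Transient transfection of HepG2 with GAL4-UAS-driven reporter units; chemical dosing 24 h; total RNA → oligo(dT) RT → PCR with reporter primers → 6-FAM primer extension → HpaI digest 2 h 37 C → capillary electrophoresis. Positive direction vs DMSO.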
Peroxisome proliferator-activated receptor gamma (Homo sapiens), sequence (P37231 whole entry, looked up, the tested form may be a part): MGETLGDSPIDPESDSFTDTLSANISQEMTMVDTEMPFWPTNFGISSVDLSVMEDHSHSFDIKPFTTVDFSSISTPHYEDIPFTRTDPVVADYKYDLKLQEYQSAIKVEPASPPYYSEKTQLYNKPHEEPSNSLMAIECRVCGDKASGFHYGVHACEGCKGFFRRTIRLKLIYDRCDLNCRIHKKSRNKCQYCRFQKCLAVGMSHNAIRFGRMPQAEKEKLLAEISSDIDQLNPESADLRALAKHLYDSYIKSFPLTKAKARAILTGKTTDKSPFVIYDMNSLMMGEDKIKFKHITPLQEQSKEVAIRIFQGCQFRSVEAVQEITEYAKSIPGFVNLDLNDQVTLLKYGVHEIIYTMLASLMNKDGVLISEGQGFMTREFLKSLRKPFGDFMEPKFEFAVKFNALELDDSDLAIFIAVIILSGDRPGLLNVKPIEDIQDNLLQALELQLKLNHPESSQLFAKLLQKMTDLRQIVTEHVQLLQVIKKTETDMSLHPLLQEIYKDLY

The target of assay [4] is Nuclear receptor subfamily 1 group I member 2 (Homo sapiens) (UniProt O75469). Kind of assay: ATG_PXR_TRANS: Attagene TRANS-FACTORIAL HepG2 Assay for human Pregnane X Receptor (PXR) (AID 2283008). An outline of the steps:
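Transactivation by exogenous PXR–GAL4 fusion measured as reporter transcript induction after 24 h compound treatment of transfected human HepG2 cells. Read-out via RT-PCR and capillary electrophoresis of labelled fragments, fitted upward relative to DMSO.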

Assay [5] addresses human RAR-related Orphan Receptor beta (RORb), RORB (gene 6096) (UniProt Q92753). Kind of assay: ATG_RORb_TRANS: Attagene TRANS-FACTORIAL HepG2 Assay for human RAR-related Orphan Receptor beta (RORb) (AID 2283010). The essentials:
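HepG2, transient MRTU transfection (GAL4-UAS reporters, exogenous NR-Gal4 chimeras); 24 h compound exposure; total RNA → RT-PCR → 6-FAM primer extension → HpaI digest → CE fluorescence. Positive direction vs DMSO baseline.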

Assay [6] concerns the target human RAR-related Orphan Receptor gamma (RORg), RORC (gene 6097) (UniProt P51449). In words: ATG_RORg_TRANS: Attagene TRANS-FACTORIAL HepG2 Assay for human RAR-related Orphan Receptor gamma (RORg) (AID 2283011). An outline of the steps: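 Chimeric RORg-Gal4 transactivation in transfected HepG2; 24 h exposure; RT-PCR/capillary electrophoresis readout of reporter mRNA, DMSO baseline.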

Assay [7] addresses Retinoic acid receptor RXR-alpha (Homo sapiens) (UniProt P19793). Kind of assay: ATG_RXRa_TRANS: Attagene TRANS-FACTORIAL HepG2 Assay for human Retinoid X Receptor alpha (RXRa) (AID 2283012). The essentials: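 Read-out: fluorescent reporter-transcript fragments quantified by capillary electrophoresis after RT-PCR. Transiently transfected HepG2 cells carrying GAL4-UAS reporters and NR-GAL4 chimeras were exposed to chemical for 24 h; activity scored as increase over DMSO.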

The target of assay [8] is human Retinoic Acid Receptor gamma (RARg), RARG (gene 5916) (UniProt P13631). Kind of assay: ATG_RARg_TRANS: Attagene TRANS-FACTORIAL HepG2 Assay for human Retinoic Acid Receptor gamma (RARg) (AID 2283009).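 On AC50: AC50 is for reporter induction above DMSO meaning RARg activation.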 An outline of the steps: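 Readout: reporter transcript levels via RT-PCR, 6-FAM primer-extension labelling, HpaI digestion and capillary electrophoresis. Cells: HepG2 carrying transfected RARg-GAL4 chimera plus UAS reporter set. Dosing 24 h; DMSO negative control.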
human Retinoic Acid Receptor gamma (RARg), RARG (gene 5916), sequence (P13631 whole entry, looked up, the tested form may be a part): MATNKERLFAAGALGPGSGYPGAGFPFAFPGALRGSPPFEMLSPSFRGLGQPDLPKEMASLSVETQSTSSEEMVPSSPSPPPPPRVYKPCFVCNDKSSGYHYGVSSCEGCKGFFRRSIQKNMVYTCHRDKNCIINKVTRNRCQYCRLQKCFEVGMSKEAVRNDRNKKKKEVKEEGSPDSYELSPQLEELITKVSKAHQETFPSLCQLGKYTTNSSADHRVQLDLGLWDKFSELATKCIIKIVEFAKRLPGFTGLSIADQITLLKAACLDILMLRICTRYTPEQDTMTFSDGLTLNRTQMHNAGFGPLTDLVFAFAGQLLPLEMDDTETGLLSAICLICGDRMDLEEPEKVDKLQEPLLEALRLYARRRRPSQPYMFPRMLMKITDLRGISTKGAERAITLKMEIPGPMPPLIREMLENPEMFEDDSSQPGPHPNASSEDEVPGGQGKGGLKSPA

Read-out in assay [9]: Intercellular Adhesion Molecule 1 (ICAM1), ICAM1 (gene 3383)
Kind of assay: BSK_3C_ICAM1: BioMAP Diversity Plus: 3C Assay for Intercellular Adhesion Molecule 1 (ICAM1) Biomarker Activity (AID 2283003; active means hit-call score of the fitted dose curve at least 0.9, where 1 is the maximum; inactive means score below 0.9). The note with it: primary human endothelial cells (HUVEC); actives raise or lower the signal. The essentials:
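ELISA read-out of ICAM-1; HUVEC (primary human), 3C system, 24 h post-dosing; bidirectional fit vs DMSO baseline.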

The target in assay [10] is Retinoic acid receptor alpha (Homo sapiens) (UniProt P10276). Kind of assay: ATG_RARa_TRANS: Attagene TRANS-FACTORIAL HepG2 Assay for human Retinoic Acid Receptor alpha (RARa) (AID 2283005). An outline of the steps: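 Reporter transcripts, measured by RT-PCR with fluorescent labeling and capillary electrophoresis after 24 h dosing, reflect activity of an exogenous human RARa–GAL4 fusion in transiently transfected HepG2. Fitted for increase relative to DMSO.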
Retinoic acid receptor alpha (Homo sapiens), sequence (P10276 whole entry, looked up, the tested form may be a part): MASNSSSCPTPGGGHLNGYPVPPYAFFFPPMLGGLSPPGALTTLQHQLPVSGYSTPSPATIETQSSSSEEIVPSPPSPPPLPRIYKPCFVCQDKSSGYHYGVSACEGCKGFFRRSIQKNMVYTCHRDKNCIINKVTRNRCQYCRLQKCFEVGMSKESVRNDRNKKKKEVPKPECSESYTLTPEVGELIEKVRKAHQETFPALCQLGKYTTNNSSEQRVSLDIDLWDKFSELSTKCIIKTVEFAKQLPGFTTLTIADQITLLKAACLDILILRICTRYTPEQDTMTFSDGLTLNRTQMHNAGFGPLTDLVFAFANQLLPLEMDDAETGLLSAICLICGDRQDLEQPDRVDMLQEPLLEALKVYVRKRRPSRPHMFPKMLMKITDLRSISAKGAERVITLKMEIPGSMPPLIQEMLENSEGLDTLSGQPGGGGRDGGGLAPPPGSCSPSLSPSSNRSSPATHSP

human Retinoic Acid Receptor beta (RARb), RARB (gene 5915), sequence (P10826 whole entry, looked up, the tested form may be a part): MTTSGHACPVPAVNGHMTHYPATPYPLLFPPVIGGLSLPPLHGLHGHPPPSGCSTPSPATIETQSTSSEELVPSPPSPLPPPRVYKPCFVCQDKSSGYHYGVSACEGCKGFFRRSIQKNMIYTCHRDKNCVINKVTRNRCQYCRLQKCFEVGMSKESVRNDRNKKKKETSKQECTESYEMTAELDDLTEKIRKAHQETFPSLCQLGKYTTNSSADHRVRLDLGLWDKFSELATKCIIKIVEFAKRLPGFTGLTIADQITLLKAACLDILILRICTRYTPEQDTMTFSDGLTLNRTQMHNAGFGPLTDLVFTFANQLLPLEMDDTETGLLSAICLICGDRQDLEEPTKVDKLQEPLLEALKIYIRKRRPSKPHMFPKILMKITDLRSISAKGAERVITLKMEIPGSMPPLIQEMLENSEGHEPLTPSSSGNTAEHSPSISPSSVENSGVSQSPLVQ
Nuclear receptor subfamily 1 group I member 2 (Homo sapiens), sequence (O75469 whole entry, looked up, the tested form may be a part): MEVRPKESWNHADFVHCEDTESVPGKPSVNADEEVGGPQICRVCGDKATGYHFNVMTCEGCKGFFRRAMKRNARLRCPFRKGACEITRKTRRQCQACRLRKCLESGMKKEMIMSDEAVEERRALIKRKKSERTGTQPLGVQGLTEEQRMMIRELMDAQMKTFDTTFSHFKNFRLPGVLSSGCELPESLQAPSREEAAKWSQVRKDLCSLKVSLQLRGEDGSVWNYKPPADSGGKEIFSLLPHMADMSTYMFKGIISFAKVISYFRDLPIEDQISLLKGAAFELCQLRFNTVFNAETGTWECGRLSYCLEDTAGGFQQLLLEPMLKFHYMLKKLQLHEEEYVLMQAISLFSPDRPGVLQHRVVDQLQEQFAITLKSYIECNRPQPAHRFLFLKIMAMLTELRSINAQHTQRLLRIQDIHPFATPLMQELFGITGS
human RAR-related Orphan Receptor beta (RORb), RORB (gene 6096), sequence (Q92753 whole entry, looked up, the tested form may be a part): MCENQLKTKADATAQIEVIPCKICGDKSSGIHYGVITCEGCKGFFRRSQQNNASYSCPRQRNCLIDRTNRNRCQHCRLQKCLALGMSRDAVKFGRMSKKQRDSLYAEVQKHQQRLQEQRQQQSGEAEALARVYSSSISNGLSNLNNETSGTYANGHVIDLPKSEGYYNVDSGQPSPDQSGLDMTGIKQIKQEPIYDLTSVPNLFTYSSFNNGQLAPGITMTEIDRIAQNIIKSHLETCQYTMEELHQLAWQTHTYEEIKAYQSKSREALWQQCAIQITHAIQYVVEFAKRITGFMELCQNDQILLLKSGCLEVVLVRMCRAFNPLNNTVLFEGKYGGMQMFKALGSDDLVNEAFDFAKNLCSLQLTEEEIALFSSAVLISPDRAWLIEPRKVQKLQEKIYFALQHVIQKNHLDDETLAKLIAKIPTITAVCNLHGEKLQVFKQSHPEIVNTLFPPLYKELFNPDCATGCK
human Peroxisome Proliferator-activated Receptor delta (PPARd), PPARD (gene 5467), sequence (Q03181 whole entry, looked up, the tested form may be a part): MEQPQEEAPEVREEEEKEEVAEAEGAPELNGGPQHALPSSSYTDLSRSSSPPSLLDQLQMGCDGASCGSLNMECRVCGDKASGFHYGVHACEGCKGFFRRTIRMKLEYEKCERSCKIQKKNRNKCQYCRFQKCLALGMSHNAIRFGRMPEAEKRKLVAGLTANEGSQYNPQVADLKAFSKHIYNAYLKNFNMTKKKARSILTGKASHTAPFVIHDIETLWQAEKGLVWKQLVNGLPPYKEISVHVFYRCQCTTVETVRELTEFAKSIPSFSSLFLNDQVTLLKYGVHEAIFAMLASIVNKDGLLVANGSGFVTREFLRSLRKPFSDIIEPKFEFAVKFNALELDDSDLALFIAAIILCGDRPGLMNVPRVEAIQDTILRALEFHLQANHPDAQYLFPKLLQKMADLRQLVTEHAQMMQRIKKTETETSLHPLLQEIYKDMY
human RAR-related Orphan Receptor gamma (RORg), RORC (gene 6097), sequence (P51449 whole entry, looked up, the tested form may be a part): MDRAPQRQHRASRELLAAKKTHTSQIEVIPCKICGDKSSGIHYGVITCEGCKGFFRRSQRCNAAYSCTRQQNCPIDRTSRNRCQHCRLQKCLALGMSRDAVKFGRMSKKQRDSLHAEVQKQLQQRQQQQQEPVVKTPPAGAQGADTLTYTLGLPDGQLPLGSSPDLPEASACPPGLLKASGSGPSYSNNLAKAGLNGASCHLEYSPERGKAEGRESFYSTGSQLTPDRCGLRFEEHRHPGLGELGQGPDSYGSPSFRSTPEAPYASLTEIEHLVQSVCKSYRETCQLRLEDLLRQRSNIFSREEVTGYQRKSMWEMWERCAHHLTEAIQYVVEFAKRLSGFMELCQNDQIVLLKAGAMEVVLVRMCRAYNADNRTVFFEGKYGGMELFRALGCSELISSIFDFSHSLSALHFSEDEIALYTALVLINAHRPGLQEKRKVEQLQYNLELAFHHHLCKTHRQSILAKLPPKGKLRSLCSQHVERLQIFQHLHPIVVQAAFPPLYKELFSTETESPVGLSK
Retinoic acid receptor RXR-alpha (Homo sapiens), sequence (P19793 whole entry, looked up, the tested form may be a part): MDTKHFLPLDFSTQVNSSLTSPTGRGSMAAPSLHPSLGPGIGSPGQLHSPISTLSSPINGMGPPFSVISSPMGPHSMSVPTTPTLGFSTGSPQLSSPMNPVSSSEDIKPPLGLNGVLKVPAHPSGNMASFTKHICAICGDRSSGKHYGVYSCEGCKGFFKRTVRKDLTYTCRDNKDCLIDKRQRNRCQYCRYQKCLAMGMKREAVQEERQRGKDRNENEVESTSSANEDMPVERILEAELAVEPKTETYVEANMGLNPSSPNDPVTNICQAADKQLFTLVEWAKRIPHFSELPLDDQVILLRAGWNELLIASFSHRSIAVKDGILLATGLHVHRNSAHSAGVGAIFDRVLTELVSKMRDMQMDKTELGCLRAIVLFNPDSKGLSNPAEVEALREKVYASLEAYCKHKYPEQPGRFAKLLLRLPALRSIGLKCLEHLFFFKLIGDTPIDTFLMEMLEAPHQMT

On to `CCCNC(=O)NS(=O)(=O)c1ccc(Cl)cc1`, for which the compound was classed as inactive in assay [1], in [2], in assay [3], in assay [4], in [5] and in assay [6]. For the same compound, in assay [7], the outcome was inactive.

As for `CCCCCCCCCCCCCCCC(=O)OCC`, the outcome in assay [1], in assay [2], in assay [4] and in assay [7] was inactive.

For the compound `CC=CCO`, the compound was called inactive in assay [1], in assay [2], in assay [4], in assay [8], in assay [6] and in [7].

In the case of `C=C1[C@H]2CC[C@@H]3[C@H]2C(C)(C)CCC[C@]13C`, the call in assay [1], in [2], in [3], in [4], in assay [8] and in assay [7] was inactive.

One may read the AC50 as the concentration giving half of the maximal activity seen. In the case of `CC(C)(c1cc(Br)c(OCCO)c(Br)c1)c1cc(Br)c(OCCO)c(Br)c1`, the compound was called inactive in assay [1], in assay [2] and in assay [10]. The AC50 was 28 µM (active) in [9]; 2.78 µM (active) in [3]; 1.71 µM (active) in assay [4]; 0.454 µM (active) in [8]; 81 µM (active) in assay [7].

For `CCCCCCOc1cc(C)c(O)c(C)c1C`, the result in [1], in assay [2] and in assay [4] was inactive. The concentration at half-maximal activity (AC50) in assay [3] is 11.1 µM (active).

With `OC1CCCCCCCCCCC1`, the outcome in assay [1], in assay [2], in assay [3], in assay [8] and in [7] was inactive. Besides, the AC50 in assay [4] is 8.87 µM (active).

With `C=CCOCC(O)CCl` (centres undefined), the compound was classed as inactive in assay [1], in assay [9], in assay [2], in assay [3], in assay [5] and in assay [6]. Further, the compound was called inactive in assay [7]. Also, the concentration at half-maximal activity (AC50) in [4] is 47.2 µM (active).

With `CCCC(C)CCC(C)=O` (centres undefined), the outcome in assay [1], in assay [2], in assay [10], in [3], in assay [4] and in [8] was inactive. For the same compound, the outcome in assay [5] was inactive.

For the compound `Nc1ccc(N)c(Cl)c1`, the AC50 in assay [1] is 68 µM (active); in assay [4] it was 4.08 µM (active). Besides, the outcome in assay [9] and in assay [8] was inactive.

In the case of `O=C(c1ccc(O)cc1)c1ccc(O)cc1O`, the call in assay [1], in assay [9], in assay [4], in [5] and in assay [7] was inactive. For the same compound, the AC50 in assay [3] is 35.3 µM (active).

As for `CCOc1nc(F)cc2nc(S(=O)(=O)Nc3c(Cl)cccc3C(=O)OC)nn12`, the compound was called inactive in assay [1], in assay [9], in assay [2], in assay [10], in assay [8] and in assay [6]. In [7], the compound was classed as inactive. In addition, the half-maximal activity concentration (AC50) in assay [3] was 46.2 µM (active); in assay [4] it was 7.06 µM (active).

Turning to `C=CC(=O)OCCOC(=O)C=C`, the result in assay [1], in [2], in assay [4], in assay [8], in [6] and in [7] was inactive.

For `C=CC(C)(CCC=C(C)C)OC(=O)C(C)C` (centres undefined), the call in assay [1], in [2], in [3] and in assay [7] was inactive. In [4], the half-maximal activity concentration (AC50) is 27.4 µM (active).

`C#CC1(O)CC[C@H]2[C@@H]3CCC4=CCCC[C@@H]4[C@H]3CC[C@@]21C` (some centres undefined): the compound was called inactive in assay [1], in assay [2], in assay [10], in assay [3], in [8] and in assay [7]. Further, the AC50 was 10.7 µM (active) in [9] and 2.14 µM (active) in assay [4].

On to `O=c1[nH]c(=O)c2[nH]c(=O)[nH]c2[nH]1`, for which the compound was called inactive in assay [1], in assay [2], in [5] and in assay [6].

On to `CC(C)c1ccc2c(C(C)C)cc(C(C)C)c(S(=O)(=O)O)c2c1`, for which the compound was called inactive in assay [1], in [2], in assay [5] and in assay [7]. For the same compound, the concentration at half-maximal activity (AC50) is 25.1 µM (active) in assay [3] and 1.23 µM (active) in [4].

As to `C=C[Si](OC(C)=O)(OC(C)=O)OC(C)=O`, the result in [1], in assay [9], in [10], in assay [8] and in assay [5] was inactive. In addition, the half-maximal activity concentration (AC50) in [4] was 4.82 µM (active).

`CCCCC(CC)COC(=O)c1ccccc1` (centres undefined): the result in [1], in assay [2], in [3], in assay [4], in [5] and in assay [7] was inactive.

As to `O=C(O)Cc1c(Cl)ccc(Cl)c1Cl`, the result in assay [1], in assay [2], in assay [4] and in [7] was inactive. Moreover, the half-maximal activity concentration (AC50) in [3] was 52.1 µM (active).

Consider `CCCCC/C=C\C/C=C\CCCCCCCC(=O)OC`, for which the AC50 in assay [1] was 100 µM (active); in assay [9], 32.7 µM (active); in assay [3] it was 4.68 µM (active); in assay [4] it was 47.6 µM (active). Further, the result in assay [6] and in assay [7] was inactive.

On to `Cc1ccc(C(C)c2ccc(C)c(C)c2)cc1C`, for which the call in [1], in assay [2], in assay [5] and in assay [7] was inactive. Also, the AC50 in assay [3] was 30.9 µM (active); in assay [4], 2.91 µM (active).

Consider `CCO[Si](CCCN=C=O)(OCC)OCC`, for which the call in assay [1], in assay [9], in [2], in assay [3], in assay [4] and in [7] was inactive.

On to `CN(C)CCCN(C)C`, for which the compound was classed as inactive in [1], in assay [2], in assay [3], in assay [4], in assay [5] and in assay [7].

On to `C[Si](C)(C)O[Si](O)(O)O`, for which the compound was classed as inactive in [1], in assay [2], in assay [4], in assay [8], in assay [6] and in assay [7].

`Cc1ccc(C2OC[C@@H]3OC(c4ccc(C)cc4)O[C@H]([C@H](O)CO)[C@@H]3O2)cc1` (some centres undefined): the compound was called inactive in [1], in assay [3], in [4], in assay [5] and in assay [6].

Take `Cc1cc(C)c(C)c(C)c1`: the compound was classed as inactive in assay [1], in assay [3], in assay [4], in [8], in [5] and in assay [6].

Take `O=C(O)CCCC[C@@H]1SC[C@@H]2NC(=O)N[C@@H]21`: the outcome in [1], in [10], in [3], in [4], in assay [5] and in assay [7] was inactive.

As for `O=C(Oc1ccccc1)c1ccc2ccccc2c1O`, the result in assay [1] was inactive. Also, the results for the AC50 in assay [3] and in assay [4] were 15.9 µM (active) and 16.9 µM (active), respectively.

In the case of `[Cl][In]([Cl])[Cl]`, the outcome in [1], in [10], in assay [4], in [5] and in assay [6] was inactive.

`FC(F)=C(F)OC(F)(F)C(F)(F)C(F)(F)F`: the compound was classed as inactive in assay [1], in assay [3] and in assay [4].
